Experimental findings from PubChem BioAssay are described below.

The structures appear in SMILES notation. Activity calls are given as the source filed them. Rule as the data show it: active = nuclear beta-catenin stimulation mostly above about 4.2% (no sharp cut-off); inactive = mostly below about 10%.

The first test can be described thus: Wnt pathway potentiators raising nuclear beta-catenin – imaging, WNT3A-conditioned medium, mouse C2C12, NPC library, primary screen (AID 1117326). Also: reference of the scale not given here. As to conditions: at 10 µM, stronger effect = higher value.
As to `CCCn1cnc2c1c(=O)n(CCCCC(C)=O)c(=O)n2C`, the nuclear beta-catenin stimulation was 6.6% (inactive).
As for `Cc1c(C)n(CCN(C)C)c2ccc(C(=O)OCCN(C)C)cc12`, the nuclear beta-catenin stimulation is 1.1% (inactive).
`O=C(O)C1(C(=O)O)CCC1.[NH2-].[NH2-].[Pt+2]`: the nuclear beta-catenin stimulation was 0% (inactive).
Regarding `N[C@@H](Cc1ccc(O)cc1)C(=O)O`, the nuclear beta-catenin stimulation was -2% (inactive).
On the same count and under the same terms, in the case of `C[S+](CC[C@H](N)C(=O)O)C[C@H]1O[C@@H](n2cnc3c(N)ncnc32)[C@H](O)[C@H]1O` (stereo not given in full) it was 0.8% (inactive); in that of `CCCC(=O)O[C@]1(C(=O)CO)CC[C@H]2[C@@H]3CCC4=CC(=O)CC[C@]4(C)[C@H]3[C@@H](O)C[C@@]21C`, 0.1% (inactive).
As for `O=C(O)C(S)C(S)C(=O)O` (stereo not given), the nuclear beta-catenin stimulation is 2.3% (inactive).
Still for that read-out and setting: in the case of `CC(C)=CCC[C@@](C)(O)[C@H]1CC=C(C)CC1` it was 1.8% (inactive).
With `C[C@]12CC[C@@H]3c4ccc(O)cc4CC[C@H]3[C@@H]1CC[C@@H]2OC(=O)CCC1CCCC1`, the nuclear beta-catenin stimulation was 28.4% (inactive).
Consider `CC(=O)N(c1onc(C)c1C)S(=O)(=O)c1ccc(N)cc1`, for which the nuclear beta-catenin stimulation was 0.7% (inactive).
As to `C=CC(C)(O)CCC=C(C)CCC=C(C)C` (stereo not given), the nuclear beta-catenin stimulation was 2.7% (inactive).
For `C#C[C@]1(OC(C)=O)CC[C@H]2[C@@H]3CCC4=C/C(=N/O)CC[C@@H]4[C@H]3CC[C@@]21CC`, the nuclear beta-catenin stimulation is 3.7% (inactive).
Same read-out and setting: in the case of `CCCCN1CCCC1C(=O)Nc1c(C)cc(C)cc1C` (stereo not given) it was 1% (inactive); in that of `C[C@]12CCC(=O)C=C1CC[C@H]1[C@@H]3CC[C@](O)(C(=O)CO)[C@@]3(C)C[C@H](O)[C@@]12F`, -2.1% (inactive); in that of `c1ccc2ccccc2c1`, 0.7% (inactive).
On the same count and under the same terms, in the case of `Cc1c(-c2ccc(O)cc2)n(Cc2ccc(OCCN3CCCCCC3)cc2)c2ccc(O)cc12` it was -3.3% (active); in that of `CC(=C(CCOC(=O)C(C)C)SSC(CCOC(=O)C(C)C)=C(C)N(C=O)Cc1cnc(C)nc1N)N(C=O)Cc1cnc(C)nc1N`, -0.6% (inactive); in that of `Cc1cc(-c2ccc(N=Nc3c(S(=O)(=O)O)cc4cc(S(=O)(=O)O)cc(N)c4c3O)c(C)c2)ccc1N=Nc1c(S(=O)(=O)O)cc2cc(S(=O)(=O)O)cc(N)c2c1O`, -3.5% (inactive).
As for `CCOc1cc(NC(C)=O)ccc1C(=O)OC`, the nuclear beta-catenin stimulation is 2.6% (inactive).
Consider `O=[N+]([O-])c1cccc(S(=O)(=O)NCCNS(=O)(=O)c2cccc([N+](=O)[O-])c2)c1`, for which the nuclear beta-catenin stimulation was 0.3% (inactive).
For `CC(C)Cn1cnc2c1c(=O)n(C)c(=O)n2C`, the nuclear beta-catenin stimulation was 1.9% (inactive).
On the same count and under the same terms, in the case of `CCCCC(=O)O[C@]1(C(=O)CO)CC[C@H]2[C@@H]3CCC4=CC(=O)CC[C@]4(C)[C@H]3[C@@H](O)C[C@@]21C` it was -1.9% (inactive); in that of `CCCCC[C@@H](O)CC[C@H]1[C@@H]2Cc3cccc(OCC(=O)O)c3C[C@@H]2C[C@@H]1O`, -0.3% (inactive); in that of `O=C(OCCO)c1ccccc1O`, 0.5% (inactive).
Consider `C[C@@H]1CCC[C@H](C)N1`, for which the nuclear beta-catenin stimulation was 1.3% (inactive).
`Cc1cccc(C)c1NC(=O)CC12CCCN1CCC2`: the nuclear beta-catenin stimulation was 4.2% (inactive).
On the same count and under the same terms, as for `CN(C)CCCO[C@@H]1[C@H]2OC(C)(C)O[C@H]2O[C@@H]1C(O)CO` (stereo not given in full), the figure is -2% (inactive); as for `CCN(CC)C(=O)c1cccnc1`, 2.1% (inactive); as for `O=C(O)c1cc(N=Nc2ccc(O)c(C(=O)O)c2)ccc1O`, 1.3% (inactive).
In the case of `CC(=O)Oc1ccc2c(c1)CC[C@@H]1[C@@H]2CC[C@]2(C)[C@@H](O)CC[C@@H]12`, the nuclear beta-catenin stimulation was 6.2% (inactive).
Take `CCOc1ccccc1C(N)=O`: the nuclear beta-catenin stimulation is 0.9% (inactive).
Regarding `CCCCCCCCCCCCCCCCCC[N+](C)(C)CCC[Si](OC)(OC)OC`, the nuclear beta-catenin stimulation was -0.6% (inactive).
Take `N[C@H]1C(O)O[C@H](CO)[C@@H](O)[C@@H]1O` (stereo not given in full): the nuclear beta-catenin stimulation is -1% (inactive).
Regarding `CC(CC=O)CCCC(C)(C)O` (stereo not given), the nuclear beta-catenin stimulation was 0.5% (inactive).
Turning to `C/C(=N\O)[C@@H](C)NCC(C)(C)CN[C@H](C)/C(C)=N/O`, the nuclear beta-catenin stimulation is 1.5% (inactive).
Turning to `Cc1ccc2nc(N)[nH]c(=O)c2c1Sc1ccncc1`, the nuclear beta-catenin stimulation was 63.4% (active).
Same read-out and setting: in the case of `CCOC(=O)[C@H](CCc1ccccc1)N[C@@H](C)C(=O)N1C(=O)N(C)C[C@H]1C(=O)O` it was 0% (inactive); in that of `CN1C[C@@H]2C[C@H]1CN2c1cc2c(cc1F)c(=O)c(C(=O)O)cn2C1CC1`, 0.8% (inactive); in that of `CO[C@H]1O[C@@H]2O[C@@]3(C)CC[C@H]4[C@H](C)CC[C@@H]([C@@H]1C)[C@@]24OO3`, 1.9% (inactive).
Still for that read-out and setting: in the case of `C[C@H](O)CN(C)C` it was -0.1% (inactive).

The test is the same for the next values; noted with them: stimulation, at 2 µM, stronger effect = higher value.
Turning to `CCCn1cnc2c1c(=O)n(CCCCC(C)=O)c(=O)n2C`, the nuclear beta-catenin stimulation was -0.2%.
On to `Cc1c(C)n(CCN(C)C)c2ccc(C(=O)OCCN(C)C)cc12`, for which the nuclear beta-catenin stimulation was determined as 14.1%.
Take `O=C(O)C1(C(=O)O)CCC1.[NH2-].[NH2-].[Pt+2]`: the nuclear beta-catenin stimulation was -2.2%.
Consider `N[C@@H](Cc1ccc(O)cc1)C(=O)O`, for which the nuclear beta-catenin stimulation was -0.2%.
Regarding `C[S+](CC[C@H](N)C(=O)O)C[C@H]1O[C@@H](n2cnc3c(N)ncnc32)[C@H](O)[C@H]1O` (stereo not given in full), the nuclear beta-catenin stimulation came out at 1.9%.
Same read-out and setting: in the case of `CCCC(=O)O[C@]1(C(=O)CO)CC[C@H]2[C@@H]3CCC4=CC(=O)CC[C@]4(C)[C@H]3[C@@H](O)C[C@@]21C` it was 1.4%; in that of `O=C(O)C(S)C(S)C(=O)O` (stereo not given), 0.8%.
`CC(C)=CCC[C@@](C)(O)[C@H]1CC=C(C)CC1`: the nuclear beta-catenin stimulation is 4%.
For `C[C@]12CC[C@@H]3c4ccc(O)cc4CC[C@H]3[C@@H]1CC[C@@H]2OC(=O)CCC1CCCC1`, the nuclear beta-catenin stimulation came to 2.5%.
Regarding `CC(=O)N(c1onc(C)c1C)S(=O)(=O)c1ccc(N)cc1`, the nuclear beta-catenin stimulation was determined as 0.2%.
As to `C=CC(C)(O)CCC=C(C)CCC=C(C)C` (stereo not given), the nuclear beta-catenin stimulation is -0.9%.
On to `C#C[C@]1(OC(C)=O)CC[C@H]2[C@@H]3CCC4=C/C(=N/O)CC[C@@H]4[C@H]3CC[C@@]21CC`, for which the nuclear beta-catenin stimulation amounted to 2.1%.
On the same count and under the same terms, in the case of `CCCCN1CCCC1C(=O)Nc1c(C)cc(C)cc1C` (stereo not given) it was -0.4%; in that of `C[C@]12CCC(=O)C=C1CC[C@H]1[C@@H]3CC[C@](O)(C(=O)CO)[C@@]3(C)C[C@H](O)[C@@]12F`, -2.1%; in that of `c1ccc2ccccc2c1`, 7.8%.
For `Cc1c(-c2ccc(O)cc2)n(Cc2ccc(OCCN3CCCCCC3)cc2)c2ccc(O)cc12`, the nuclear beta-catenin stimulation is 44.5%.
As to `CC(=C(CCOC(=O)C(C)C)SSC(CCOC(=O)C(C)C)=C(C)N(C=O)Cc1cnc(C)nc1N)N(C=O)Cc1cnc(C)nc1N`, the nuclear beta-catenin stimulation was 4.5%.
Regarding `Cc1cc(-c2ccc(N=Nc3c(S(=O)(=O)O)cc4cc(S(=O)(=O)O)cc(N)c4c3O)c(C)c2)ccc1N=Nc1c(S(=O)(=O)O)cc2cc(S(=O)(=O)O)cc(N)c2c1O`, the nuclear beta-catenin stimulation was -1.8%.
Still for that read-out and setting: in the case of `CCOc1cc(NC(C)=O)ccc1C(=O)OC` it was 2%; in that of `O=[N+]([O-])c1cccc(S(=O)(=O)NCCNS(=O)(=O)c2cccc([N+](=O)[O-])c2)c1`, 0.2%.
Still for that read-out and setting: in the case of `CC(C)Cn1cnc2c1c(=O)n(C)c(=O)n2C` it was -1.3%; in that of `CCCCC(=O)O[C@]1(C(=O)CO)CC[C@H]2[C@@H]3CCC4=CC(=O)CC[C@]4(C)[C@H]3[C@@H](O)C[C@@]21C`, 0.1%.
The same measure, in the same setting: as for `CCCCC[C@@H](O)CC[C@H]1[C@@H]2Cc3cccc(OCC(=O)O)c3C[C@@H]2C[C@@H]1O`, the figure is 0.2%; as for `O=C(OCCO)c1ccccc1O`, -2.3%.
As for `C[C@@H]1CCC[C@H](C)N1`, the nuclear beta-catenin stimulation turned out to be 1%.
On to `Cc1cccc(C)c1NC(=O)CC12CCCN1CCC2`, for which the nuclear beta-catenin stimulation was 1.3%.
Take `CN(C)CCCO[C@@H]1[C@H]2OC(C)(C)O[C@H]2O[C@@H]1C(O)CO` (stereo not given in full): the nuclear beta-catenin stimulation is -1%.
On to `CCN(CC)C(=O)c1cccnc1`, for which the nuclear beta-catenin stimulation was -1%.
`O=C(O)c1cc(N=Nc2ccc(O)c(C(=O)O)c2)ccc1O`: the nuclear beta-catenin stimulation is 8.5%.
The same measure, in the same setting: in the case of `CC(=O)Oc1ccc2c(c1)CC[C@@H]1[C@@H]2CC[C@]2(C)[C@@H](O)CC[C@@H]12` it was 4.6%; in that of `CCOc1ccccc1C(N)=O`, 1.6%.
Take `CCCCCCCCCCCCCCCCCC[N+](C)(C)CCC[Si](OC)(OC)OC`: the nuclear beta-catenin stimulation is -0.8%.
As to `N[C@H]1C(O)O[C@H](CO)[C@@H](O)[C@@H]1O` (stereo not given in full), the nuclear beta-catenin stimulation is 1.7%.
In the case of `CC(CC=O)CCCC(C)(C)O` (stereo not given), the nuclear beta-catenin stimulation is -1.3%.
As to `C/C(=N\O)[C@@H](C)NCC(C)(C)CN[C@H](C)/C(C)=N/O`, the nuclear beta-catenin stimulation is -1.3%.
Turning to `Cc1ccc2nc(N)[nH]c(=O)c2c1Sc1ccncc1`, the nuclear beta-catenin stimulation was determined as 61.7%.
On to `CCOC(=O)[C@H](CCc1ccccc1)N[C@@H](C)C(=O)N1C(=O)N(C)C[C@H]1C(=O)O`, for which the nuclear beta-catenin stimulation is -1.6%.
The same measure, in the same setting: in the case of `CN1C[C@@H]2C[C@H]1CN2c1cc2c(cc1F)c(=O)c(C(=O)O)cn2C1CC1` it was -0.6%.
For `CO[C@H]1O[C@@H]2O[C@@]3(C)CC[C@H]4[C@H](C)CC[C@@H]([C@@H]1C)[C@@]24OO3`, the nuclear beta-catenin stimulation worked out at 11.7%.
For `C[C@H](O)CN(C)C`, the nuclear beta-catenin stimulation turned out to be 1.5%.
